Experimental data from PubChem BioAssay AID651965 (National Center for Advancing Translational Sciences (NCATS), 2013).
In all, about 340,000 compounds went through this assay and about 6,400 (1.9%) were called active. Another 4% or so got no clear call; they are omitted. The call rests on the fitted dose curve; in most records, active means well fitted falling curve with a large enough effect; inconclusive means small, poorly fitted or top-dose-only effect; inactive means no such curve, though single readings can be large or run the other way. Only a selection was taken, and actives are over-represented in it overall.

What follows are compounds tested against ATP-dependent Clp protease proteolytic subunit (Bacillus subtilis (strain 168)) (UniProt P80244) (assay: qHTS Assay for Activators of ClpP). Details: purified B. subtilis ClpP, FRET peptide cleavage, 20 min; series mostly up to 57.5 µM; activity change, negative = active: at the top concentration.
Procedure, shortened: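 FRET quenching reversal measured ClpP activation: 10 microg/mL B. subtilis ClpP at pH 8 with the FRET-FV decapeptide, read at 430 nm after 320 nm excitation. The 20-min minus 0-min signal was scaled between DMSO/no-enzyme wells and ADEP (5.8 microM final).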
Further: the source files actives as falling curves though it sought activators and does not explain the sign; nearly all actives have a fitted effect of over 65% in size.
Potency means the concentration at half of the fitted maximal effect.

ATP-dependent Clp protease proteolytic subunit (Bacillus subtilis (strain 168)), sequence (P80244 whole entry, looked up): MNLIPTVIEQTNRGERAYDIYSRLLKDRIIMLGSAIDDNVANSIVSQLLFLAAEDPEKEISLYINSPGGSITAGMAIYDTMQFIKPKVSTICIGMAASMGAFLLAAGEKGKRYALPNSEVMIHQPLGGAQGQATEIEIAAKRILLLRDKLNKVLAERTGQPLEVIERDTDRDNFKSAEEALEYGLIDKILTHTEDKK

Activity change, negative = active, inactive:
CC(C)(C)C(=O)c1c(N)[nH]c(C(=O)c2ccccc2)c1-c1ccc(F)cc1 0.365%
O[C@@H]1C[C@H](c2ccccc2)N(Cc2cccs2)C[C@H]1n1cc(C2CC2)nn1 1.89%
O=C(Cn1c(=O)n(-c2ccc(F)cc2)c(=O)c2sc3ccccc3c21)NC1CCCC1 4.1%
CCOc1ccccc1NC(=O)Cn1c(=O)n(Cc2ccco2)c(=O)c2sc3ccccc3c21 -14.3%
Cc1ccc(CNC(=O)CSC2=Nc3ccccc3C3=NC(C)C(=O)N23)cc1 (stereo not given) 4.27%
O=C(CSC1=Nc2ccccc2C2=NC(CC(=O)NCc3ccco3)C(=O)N12)NCc1ccco1 (stereo not given) -15.2%
Cc1ccc(S(=O)(=O)N2CCN(c3nc(-n4cnc5ccccc54)nc4ccccc34)CC2)cc1 -24.6%
COc1ccc(NC(=O)C2(C)Cc3c(-c4ccc(C(N)=O)cc4)ccnc3O2)cc1 (stereo not given) -2.25%
O=C(c1ccc(Cl)cc1)n1cnc2ccccc21 -0.0228%
COCCn1c(C)cc(C(=O)COC(=O)CNC(=O)c2ccco2)c1C -1.27%
O=C1CC2(CCCC2)Oc2ccc(Cl)cc21 4.22%
CC1(C(=O)Nc2cccnc2)Cc2c(-c3ccccc3)ccnc2O1 (stereo not given) -10.8%
CCc1ccc(OC2(C)CCN(CCOc3ccc(C)cc3)C2)cc1 (stereo not given) -0.766%
Cc1ccnc(NC(=O)c2ccoc2C)c1 0.724%
Cc1ccc2c(CN3CCN(S(=O)(=O)c4ccccc4C(F)(F)F)CC3)cc(=O)oc2c1 -9.85%
O=C(c1cc(C(=O)N2CCN(c3ccc(F)cc3)CC2)cc([N+](=O)[O-])c1)N1CCN(c2ccc(F)cc2)CC1 -2.08%
CCCCN1CC(N2CCN(Cc3cccc(C)c3)CC2)CS1(=O)=O (stereo not given) 0.479%
O=C1NC[C@H](CCCCN2CCN(CCc3ccccc3)C(=O)C2=O)N(CC2CCCCC2)C1=O -1.02%
COc1ccc(CC(N)c2csc(NC(=O)NC(c3ccccc3)c3ccccc3)n2)cc1 (stereo not given) -2.62%
Cc1ccc2c(c1)c1ncn(Cc3ccc(F)cc3)c(=O)c1n2C 3.72%
CC(C)(C)OC(=O)N(Cc1ccccc1)Cc1ccc(OCc2cccc(NC(=O)c3ccccc3)c2)cc1 -13.9%
Cc1cccc(C(=O)NC(=S)N2CCN(c3ccc([N+](=O)[O-])cc3)CC2)c1 0.049%
CN(CCOc1ccccc1)C(=O)c1cc(-c2ccco2)nc2ccccc12 4.34%
C[C@H](NC(=O)CC[C@H]1O[C@@H](n2ccc(=O)[nH]c2=O)[C@H](O)[C@@H]1O)c1cccc2ccccc12 -1.09%
Cc1ccc(-c2nc3ccccn3c2Nc2ccc(F)cc2)o1 3.8%
CCCOc1ccc(F)cc1-c1cc(C(=O)Nc2ccc(F)cc2)[nH]n1 -0.0166%
Clc1ccc(-c2cccc3nccn23)cc1 4.02%
Oc1ccc(Br)cc1C1C=C(c2ccc3c(c2)OCO3)NC(c2ccc(Cl)cc2)N1 (stereo not given) 0.41%
CN1CCN(S(=O)(=O)c2ccc(N3CCN(c4ccccc4O)CC3)c([N+](=O)[O-])c2)CC1 -2.66%
CCc1nc2ccc(C(=O)NC3CCN(Cc4ccccc4)CC3)cn2c1N(C)CCN1CCOCC1 -10.1%
Clc1cccc[n+]1CCCC[n+]1ccccc1Cl -3.17%
O=C(Nc1cccc(C(=O)O)c1)/C(=C\c1ccccc1)NC(=O)c1ccc(Br)o1 -1.89%
C=CCNC(=O)CSc1nc2sc(C)c(C)c2c(=O)[nH]1 -1.33%
CCC(c1nc2ccccc2[nH]1)n1c(=O)c(-c2cccs2)nc2ccccc21 (stereo not given) 3.79%
Cc1ccc(C(=O)NCCSc2c(C)[nH]c3ccccc23)cc1C -0.725%
O=C(NCc1ccc2c(c1)OCO2)c1cc(F)c(F)cc1Cl 0.908%
CO[C@@H]1CN(C)C(=O)c2cc(NC(=O)Nc3cc(F)ccc3F)ccc2OC[C@H](C)N(C(=O)c2ccccn2)C[C@@H]1C 0.186%
CCN1C(=O)[C@H]2[C@@H](c3ccccc3)N[C@]3(CCCN(Cc4ccc(C)cc4)C3=O)[C@H]2C1=O 0.813%
COc1ccc(NC(=O)CSc2nc3ccccc3[nH]2)cc1 -0.614%
CC1(C(=O)Nc2ccc3c(c2)OCCO3)CCN1C(=O)Cc1cc(F)ccc1F (stereo not given) 1.99%
COC(=O)C1(C(=O)OC)C/C=C\CN(S(=O)(=O)c2ccccc2[N+](=O)[O-])CCC1 0.858%
CCOC(=O)c1ccc(NC(=O)CNC(=O)c2ccco2)cc1 -5.64%
O=C1NC[C@H](Cc2ccc(O)cc2)N(C[C@H]2CCCN2C[C@H](Cc2ccccc2)N2C[C@H](Cc3ccccc3)N(CCc3ccccc3)C(=O)C2=O)C1=O -3.18%
COC(=O)c1[nH]c2ccccc2c1NC(=O)CN1CCCc2ccccc21 -18.7%
CCOC(=O)[C@]12CCC=C1N(CCC1=CCCCC1)C(=O)[C@H](CC(=O)NCc1ccc(C)o1)C2 0.969%
Cc1ccc([C@H]2N[C@]3(CCCN(Cc4ccccc4)C3=O)[C@H]3C(=O)N(Cc4ccccc4)C(=O)[C@@H]23)cc1 1.37%
CCOC(=O)C(=Cc1ccccc1)C(=O)c1ccccc1 -0.195%
CC(C)(C)C1CCC(NC(=O)c2cnn3c2NC(=C2CC2)C=C3C(F)F)CC1 (stereo not given) -13.2%
COC(=O)[C@@]12C[C@@H](CC(=O)NCc3cccc(C(F)(F)F)c3)C(=O)N(Cc3ccco3)C1=CCC(C)(C)C2 1.62%
N#Cc1cccc(NC(=O)c2cc(C3CCCCN3C(=O)CCc3ccccc3)on2)c1 (stereo not given) 0.66%

Potency, active:
CCc1nc(Nc2ccc3nccnc3c2)c2oc3ccccc3c2n1 28.2 µM
Cc1ccc(Nc2ccc(C(N)=O)cc2[N+](=O)[O-])cc1 12.6 µM
Cn1c(-c2ccc(C(=O)c3ccccc3)s2)nc2ccccc21 20 µM
COc1ccc(C2Nc3ccccc3C(=O)N2Cc2ccccc2)cc1Cn1nnc2ccccc21 (stereo not given) 35.5 µM
CCOc1ccc(-c2nnc(-c3ccco3)o2)cc1 8.91 µM
COc1nc(-c2ccc(Cl)cc2)ccc1-c1noc(-c2cccs2)n1 14.1 µM
Cc1ccc(-c2cn3c(n2)sc2cc(C(=O)NCCCc4ccccc4)ccc23)cc1 15.8 µM
CCCCSc1[nH]c(=O)c(C(=O)OCC)cc1C#N 31.6 µM
COCCn1c(=O)[nH]c2cc(C(=O)NCc3cccnc3)ccc2c1=O 28.2 µM
Cc1ccc(C2C=C(c3ccc(Cl)cc3)Nc3nc(NC(=O)CCC(=O)O)nn32)cc1 (stereo not given) 6.31 µM
COc1ccc(Cn2cccc(NC(=O)Nc3ccc(C#N)cc3)c2=O)cc1 12.6 µM
CCOC(=O)c1cc2cc(C)ccc2[nH]1 14.1 µM
Cc1ccc(S(=O)(=O)NNC(=O)Nc2cccc3ccccc23)cc1 14.1 µM
O=C(NCc1ccccn1)c1cc2ccccc2oc1=O 31.6 µM
COC(=O)Cn1c(=NC(=O)c2cc(OC)c(OC)c(OC)c2)sc2cc(OC)ccc21 2.82 µM
